Key:
Experiment in all cases: log2 ratio of Biotin-Ahx-Ub-VS probe labelling (fragment/DMSO); higher = less target engagement (more negative = stronger competition), active = hit call of the paper (q ≤ 0.05, log2 ratio ≤ -1)
Details in all cases: compound concentration: 200 uM; treatment time: 3 h
USP19 = biological target: T1, USP19 (UniProt O94966)
T1 sequence (whole entry): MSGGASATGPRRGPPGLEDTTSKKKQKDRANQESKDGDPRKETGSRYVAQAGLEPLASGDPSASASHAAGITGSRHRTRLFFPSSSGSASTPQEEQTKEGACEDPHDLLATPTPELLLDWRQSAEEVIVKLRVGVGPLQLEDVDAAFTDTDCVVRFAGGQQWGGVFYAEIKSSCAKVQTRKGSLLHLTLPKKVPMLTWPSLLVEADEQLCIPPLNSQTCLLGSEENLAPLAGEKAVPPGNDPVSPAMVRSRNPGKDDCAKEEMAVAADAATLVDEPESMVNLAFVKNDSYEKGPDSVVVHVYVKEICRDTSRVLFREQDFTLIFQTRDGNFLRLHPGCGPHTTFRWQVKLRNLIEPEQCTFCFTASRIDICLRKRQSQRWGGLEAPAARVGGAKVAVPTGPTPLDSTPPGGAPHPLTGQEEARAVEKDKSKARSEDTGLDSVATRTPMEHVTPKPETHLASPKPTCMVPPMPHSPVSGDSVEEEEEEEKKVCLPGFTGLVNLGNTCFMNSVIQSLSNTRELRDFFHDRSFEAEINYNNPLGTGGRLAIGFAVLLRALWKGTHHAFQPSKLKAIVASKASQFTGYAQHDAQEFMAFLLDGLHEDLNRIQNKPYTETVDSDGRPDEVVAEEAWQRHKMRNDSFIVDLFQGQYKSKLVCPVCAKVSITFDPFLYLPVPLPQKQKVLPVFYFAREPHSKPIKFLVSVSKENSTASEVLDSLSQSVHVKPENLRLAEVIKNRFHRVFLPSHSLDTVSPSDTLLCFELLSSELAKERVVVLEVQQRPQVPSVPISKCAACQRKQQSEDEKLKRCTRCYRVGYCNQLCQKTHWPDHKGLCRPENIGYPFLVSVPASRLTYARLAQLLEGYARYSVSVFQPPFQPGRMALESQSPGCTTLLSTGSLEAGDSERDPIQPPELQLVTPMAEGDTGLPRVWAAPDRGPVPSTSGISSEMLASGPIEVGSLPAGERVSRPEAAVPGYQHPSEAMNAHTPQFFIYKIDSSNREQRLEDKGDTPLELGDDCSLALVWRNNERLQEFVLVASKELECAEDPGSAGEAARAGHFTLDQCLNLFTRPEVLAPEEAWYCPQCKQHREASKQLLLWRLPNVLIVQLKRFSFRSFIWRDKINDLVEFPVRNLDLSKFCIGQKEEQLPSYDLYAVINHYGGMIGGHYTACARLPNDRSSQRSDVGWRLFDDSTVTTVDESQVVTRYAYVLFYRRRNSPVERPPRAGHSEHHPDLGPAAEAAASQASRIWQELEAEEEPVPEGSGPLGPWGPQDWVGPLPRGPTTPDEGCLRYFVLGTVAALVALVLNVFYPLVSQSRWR
Method in brief: (§1)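 Using Biotin-Ahx-Ub-VS at 0.5 µM final for 1 h, DUBs were labelled in HEK293T lysate (495 µg per sample) that had first been treated in triplicate with fragment at 200 µM or vehicle for 3 h. NeutrAvidin enrichment, LysC and trypsin digestion and diaPASEF LC-MS/MS followed. Spectronaut label-free quantities were global-median-normalised. Values are average log2 fragment/vehicle ratios by unpaired t-test, using proteins with ≥2 unique peptides.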

USP24 = USP24 (UniProt Q9UPU5)
Chain of USP24 (Q9UPU5 whole entry): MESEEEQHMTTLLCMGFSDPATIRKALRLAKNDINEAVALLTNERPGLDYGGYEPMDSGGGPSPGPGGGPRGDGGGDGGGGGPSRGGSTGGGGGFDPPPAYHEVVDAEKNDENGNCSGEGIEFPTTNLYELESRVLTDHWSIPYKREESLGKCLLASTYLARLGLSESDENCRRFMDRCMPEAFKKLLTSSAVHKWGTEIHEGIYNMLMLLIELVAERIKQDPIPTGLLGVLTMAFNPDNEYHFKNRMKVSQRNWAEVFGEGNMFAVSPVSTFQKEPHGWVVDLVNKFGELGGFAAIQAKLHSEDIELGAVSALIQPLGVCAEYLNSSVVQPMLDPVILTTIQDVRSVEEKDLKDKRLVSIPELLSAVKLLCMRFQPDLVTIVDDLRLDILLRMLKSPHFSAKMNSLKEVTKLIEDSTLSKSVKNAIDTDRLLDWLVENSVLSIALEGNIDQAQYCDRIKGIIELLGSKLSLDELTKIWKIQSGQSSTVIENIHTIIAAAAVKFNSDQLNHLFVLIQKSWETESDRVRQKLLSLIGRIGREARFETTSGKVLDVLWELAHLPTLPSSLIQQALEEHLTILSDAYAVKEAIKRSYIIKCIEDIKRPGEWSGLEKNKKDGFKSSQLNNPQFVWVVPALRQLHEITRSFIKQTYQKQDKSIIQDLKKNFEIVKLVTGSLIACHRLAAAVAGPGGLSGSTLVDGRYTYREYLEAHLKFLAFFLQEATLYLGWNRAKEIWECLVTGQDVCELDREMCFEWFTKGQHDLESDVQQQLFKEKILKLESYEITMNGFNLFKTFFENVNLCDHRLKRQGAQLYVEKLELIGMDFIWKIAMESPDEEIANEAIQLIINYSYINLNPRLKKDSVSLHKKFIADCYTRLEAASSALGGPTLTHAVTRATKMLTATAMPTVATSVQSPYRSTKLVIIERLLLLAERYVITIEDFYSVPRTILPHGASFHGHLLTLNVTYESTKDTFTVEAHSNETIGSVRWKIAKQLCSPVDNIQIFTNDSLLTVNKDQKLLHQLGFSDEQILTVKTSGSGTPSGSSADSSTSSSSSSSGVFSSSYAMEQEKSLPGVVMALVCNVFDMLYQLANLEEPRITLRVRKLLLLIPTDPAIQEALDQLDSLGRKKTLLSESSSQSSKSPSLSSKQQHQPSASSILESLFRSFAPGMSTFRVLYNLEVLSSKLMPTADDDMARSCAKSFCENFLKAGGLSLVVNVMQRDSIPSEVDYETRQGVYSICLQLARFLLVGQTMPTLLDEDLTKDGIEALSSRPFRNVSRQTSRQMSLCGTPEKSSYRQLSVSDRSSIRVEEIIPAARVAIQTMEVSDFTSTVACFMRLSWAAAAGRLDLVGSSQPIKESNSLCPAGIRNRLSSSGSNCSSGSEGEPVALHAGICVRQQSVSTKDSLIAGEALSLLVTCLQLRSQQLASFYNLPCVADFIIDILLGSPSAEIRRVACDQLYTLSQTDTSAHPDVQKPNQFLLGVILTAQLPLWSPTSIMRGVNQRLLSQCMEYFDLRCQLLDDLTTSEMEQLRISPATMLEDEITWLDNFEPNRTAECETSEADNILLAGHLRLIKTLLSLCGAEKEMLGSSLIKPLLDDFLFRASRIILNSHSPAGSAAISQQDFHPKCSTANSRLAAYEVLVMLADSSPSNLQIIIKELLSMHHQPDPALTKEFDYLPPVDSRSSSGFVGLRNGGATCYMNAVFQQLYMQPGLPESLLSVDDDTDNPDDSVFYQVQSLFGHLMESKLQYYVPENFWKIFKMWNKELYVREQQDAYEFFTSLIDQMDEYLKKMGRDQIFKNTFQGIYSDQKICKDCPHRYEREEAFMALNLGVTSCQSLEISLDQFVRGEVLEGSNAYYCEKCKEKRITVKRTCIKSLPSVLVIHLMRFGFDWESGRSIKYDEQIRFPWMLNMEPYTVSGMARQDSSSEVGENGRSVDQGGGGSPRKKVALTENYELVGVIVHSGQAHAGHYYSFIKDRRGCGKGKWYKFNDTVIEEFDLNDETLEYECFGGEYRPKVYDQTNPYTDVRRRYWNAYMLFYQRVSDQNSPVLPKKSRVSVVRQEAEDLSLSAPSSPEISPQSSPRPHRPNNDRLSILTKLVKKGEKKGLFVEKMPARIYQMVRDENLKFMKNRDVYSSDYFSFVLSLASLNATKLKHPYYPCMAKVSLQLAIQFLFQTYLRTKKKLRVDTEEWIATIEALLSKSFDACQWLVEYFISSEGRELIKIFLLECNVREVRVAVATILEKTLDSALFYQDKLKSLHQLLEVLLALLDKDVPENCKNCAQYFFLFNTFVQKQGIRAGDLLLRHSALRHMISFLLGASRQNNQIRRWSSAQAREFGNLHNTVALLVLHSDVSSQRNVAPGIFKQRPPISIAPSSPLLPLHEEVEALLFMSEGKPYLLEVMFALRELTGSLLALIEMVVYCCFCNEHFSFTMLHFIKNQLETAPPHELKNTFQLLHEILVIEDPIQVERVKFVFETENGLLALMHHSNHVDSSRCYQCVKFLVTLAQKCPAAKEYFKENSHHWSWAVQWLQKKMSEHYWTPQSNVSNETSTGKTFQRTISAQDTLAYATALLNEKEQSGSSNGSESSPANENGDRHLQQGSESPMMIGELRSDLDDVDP
Method in brief: as §1

USP25 = biological target: T2, USP25 (UniProt Q9UHP3)
T2 sequence (whole entry): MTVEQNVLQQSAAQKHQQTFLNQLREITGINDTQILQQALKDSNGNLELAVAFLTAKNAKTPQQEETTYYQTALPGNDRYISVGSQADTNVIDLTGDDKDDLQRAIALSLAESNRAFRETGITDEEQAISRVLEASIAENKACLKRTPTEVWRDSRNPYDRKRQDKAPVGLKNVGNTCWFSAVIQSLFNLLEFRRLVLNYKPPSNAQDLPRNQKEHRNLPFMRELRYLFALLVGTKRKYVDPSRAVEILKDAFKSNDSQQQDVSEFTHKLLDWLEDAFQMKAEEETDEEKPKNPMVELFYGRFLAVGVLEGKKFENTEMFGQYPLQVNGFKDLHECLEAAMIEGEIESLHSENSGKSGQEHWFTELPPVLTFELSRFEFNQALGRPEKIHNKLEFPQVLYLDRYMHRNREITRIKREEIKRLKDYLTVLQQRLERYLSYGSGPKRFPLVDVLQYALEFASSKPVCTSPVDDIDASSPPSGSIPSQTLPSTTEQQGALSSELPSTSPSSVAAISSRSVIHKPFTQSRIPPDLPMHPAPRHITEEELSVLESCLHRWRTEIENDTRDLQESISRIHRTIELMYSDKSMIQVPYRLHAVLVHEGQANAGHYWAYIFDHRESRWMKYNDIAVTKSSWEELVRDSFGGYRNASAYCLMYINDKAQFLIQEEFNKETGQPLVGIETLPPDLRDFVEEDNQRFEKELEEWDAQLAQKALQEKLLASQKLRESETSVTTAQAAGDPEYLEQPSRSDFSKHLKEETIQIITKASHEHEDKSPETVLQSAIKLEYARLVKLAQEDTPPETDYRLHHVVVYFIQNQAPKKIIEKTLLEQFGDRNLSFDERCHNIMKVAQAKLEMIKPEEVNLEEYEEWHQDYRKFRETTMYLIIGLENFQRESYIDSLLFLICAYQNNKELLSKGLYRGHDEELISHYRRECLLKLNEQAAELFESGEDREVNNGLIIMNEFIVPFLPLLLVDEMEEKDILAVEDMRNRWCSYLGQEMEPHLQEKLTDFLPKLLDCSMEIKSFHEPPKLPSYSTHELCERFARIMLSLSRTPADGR
Method in brief: as §1

USP28 = biological target: T3, USP28 (UniProt Q96RU2)
T3 sequence (whole entry): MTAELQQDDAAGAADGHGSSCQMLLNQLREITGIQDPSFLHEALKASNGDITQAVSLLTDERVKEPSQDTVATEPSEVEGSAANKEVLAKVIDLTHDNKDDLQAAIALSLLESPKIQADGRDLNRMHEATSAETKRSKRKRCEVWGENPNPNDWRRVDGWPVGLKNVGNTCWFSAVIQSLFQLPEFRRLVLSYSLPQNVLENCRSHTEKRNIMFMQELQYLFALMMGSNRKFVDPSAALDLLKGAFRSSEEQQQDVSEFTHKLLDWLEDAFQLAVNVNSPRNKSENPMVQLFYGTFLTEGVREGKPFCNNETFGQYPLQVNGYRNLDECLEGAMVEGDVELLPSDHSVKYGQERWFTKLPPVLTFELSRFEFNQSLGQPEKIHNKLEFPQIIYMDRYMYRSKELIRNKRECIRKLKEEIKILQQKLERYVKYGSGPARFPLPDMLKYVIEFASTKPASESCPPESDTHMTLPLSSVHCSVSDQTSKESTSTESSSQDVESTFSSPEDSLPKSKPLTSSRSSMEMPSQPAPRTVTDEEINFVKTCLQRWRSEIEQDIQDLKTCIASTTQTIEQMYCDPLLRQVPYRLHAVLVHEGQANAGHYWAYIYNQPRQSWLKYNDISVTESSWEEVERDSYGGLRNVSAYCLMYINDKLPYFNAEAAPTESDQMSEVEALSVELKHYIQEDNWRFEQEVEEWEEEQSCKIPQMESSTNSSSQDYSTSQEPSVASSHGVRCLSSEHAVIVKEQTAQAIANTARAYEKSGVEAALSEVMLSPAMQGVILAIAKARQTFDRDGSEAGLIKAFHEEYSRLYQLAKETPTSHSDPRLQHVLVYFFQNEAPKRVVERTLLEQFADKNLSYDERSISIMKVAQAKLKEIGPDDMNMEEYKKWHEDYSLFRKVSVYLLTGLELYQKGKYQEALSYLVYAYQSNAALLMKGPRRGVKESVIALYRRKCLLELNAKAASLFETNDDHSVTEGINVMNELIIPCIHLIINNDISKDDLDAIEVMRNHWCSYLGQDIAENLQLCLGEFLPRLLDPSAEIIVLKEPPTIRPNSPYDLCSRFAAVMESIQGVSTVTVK
Method in brief: as §1

Measured: log2 ratio of Biotin-Ahx-Ub-VS probe labelling

O=C(CCl)Nc1cc(Cl)ccc1C(=O)O
inactive: USP19 -0.0222 | USP24 -0.0569 | USP25 0.269 | USP28 -0.0169

— the supplement of paper PMC11732987, “Enantioselective OTUD7B fragment discovery through chemoproteomics screening and high-throughput optimisation” (Communications Chemistry, 2025)
